# Inconclusive results are not listed. A call without a number means that no potency is given here. Activity calls are given as the source filed them. Calls follow the shape of the dose curve; as a rule, active = well fitted curve in the direction sought with a large enough effect in the repeat runs; inconclusive = weak or mixed curves; inactive = no such curve, though single readings can be large; an effect the other way counts as inactive or inconclusive.
# What was measured:
# [1] = A CellTox Green Cytotoxicity Assay to monitor cytotoxicity in HEK293 cells - 32 hour (AID 1224881); also: nearly all actives have a fitted effect of over 40% in size; also: potency is read from the fitted curve at half-maximal effect
# Summary of the method: (§1)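 Fluorescence intensity, read at 0, 8, 16, 24, 32 and 40 h of compound treatment, reflected dye binding to DNA of dead HEK293 cells; compounds (23 nL, DMSO) were added 5 h after plating cells with reagent.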
# [2] = A CellTox Green Cytotoxicity Assay to monitor cytotoxicity in HepG2 cells - 0 hour (AID 1224882); also: nearly all actives have a fitted effect of over 35% in size
# Summary of the method: (§2)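 Using 1536-well format, dye-containing HepG2 suspension was seeded, allowed 5 h at 37 C/5% CO2, dosed by pintool with compounds, positive and negative controls, and imaged for fluorescence across 40 h.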
# [3] = A CellTox Green Cytotoxicity Assay to monitor cytotoxicity in HepG2 cells - 32 hour (AID 1224883); also: nearly all actives have a fitted effect of over 50% in size; also: potency is read from the fitted curve at half-maximal effect
# Summary of the method: as §2
# [4] = A CellTox Green Cytotoxicity Assay to monitor cytotoxicity in HEK293 cells - 8 hour (AID 1224884); also: nearly all actives have a fitted effect of over 35% in size; also: potency is read from the fitted curve at half-maximal effect
# Summary of the method: as §1
# [5] = qHTS RealTime-Glo MT Cell Viability Assay in HepG2 cells - 16 hour (AID 1224885); also: nearly all actives have a fitted effect of over 50% in size; also: potency is read from the fitted curve at half-maximal effect
# Summary of the method: (§3)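 Tox21 10K library screened in qHTS format on HepG2 cells carrying RealTime-Glo reagents. Compounds were added after a 5 h preincubation, and the luminescent signal from continuous culture was measured repeatedly during 40 h treatment.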
# [6] = qHTS RealTime-Glo MT Cell Viability Assay in HEK293 cells - 24 hour (AID 1224886); also: nearly all actives have a fitted effect of over 50% in size; also: potency is read from the fitted curve at half-maximal effect
# Summary of the method: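 Luminescence generated by NanoLuc from substrate produced by living HEK293 cells served as the viability signal. Each value reflects the reading at its stated time point during continuous 40 h compound exposure at 37 C.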
# [7] = qHTS RealTime-Glo MT Cell Viability Assay in HEK293 cells - 8 hour (AID 1224887); also: nearly all actives have a fitted effect of over 50% in size; also: potency is read from the fitted curve at half-maximal effect
# Summary of the method: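 Viable HEK293 cells reduce a cell-permeant prosubstrate; the product diffuses out and is consumed by NanoLuc in the medium to give light. Compounds went in after a 5 h incubation and plates were read over the treatment course.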
# [8] = A CellTox Green Cytotoxicity Assay to monitor cytotoxicity in HEK293 cells - 16 hour (AID 1224888); also: nearly all actives have a fitted effect of over 35% in size; also: potency is read from the fitted curve at half-maximal effect
# Summary of the method: as §1
# [9] = qHTS RealTime-Glo MT Cell Viability Assay in HepG2 cells - 0 hour (AID 1224889); also: nearly all actives have a fitted effect of over 50% in size
# Summary of the method: as §3
# [10] = A CellTox Green Cytotoxicity Assay to monitor cytotoxicity in HepG2 cells - 8 hour (AID 1224890); also: nearly all actives have a fitted effect of over 45% in size; also: potency is read from the fitted curve at half-maximal effect
# Summary of the method: as §2
Compound,Potency [1],Potency [2],Potency [3],Potency [4],Potency [5],Potency [6],Potency [7],Potency [8],Potency [9],Potency [10]
Cc1c([N+](=O)[O-])c(C)c([N+](=O)[O-])c(C(C)(C)C)c1[N+](=O)[O-],inactive,inactive,inactive,inactive,inactive,inactive,inactive,inactive,inactive,inactive
CNN,inactive,inactive,inactive,inactive,inactive,inactive,inactive,inactive,inactive,inactive
Clc1cc(Cl)c(-c2cc(Cl)c(Cl)cc2Cl)cc1Cl,inactive,inactive,inactive,inactive,inactive,inactive,inactive,inactive,inactive,inactive
Nc1cc(Cl)ccc1Cl,inactive,inactive,inactive,inactive,inactive,inactive,inactive,inactive,inactive,inactive
Cc1cnc2c(C(=O)O)c(Cl)ccc2c1,inactive,inactive,inactive,inactive,inactive,inactive,inactive,inactive,inactive,inactive
CNC(=O)/C=C(\C)OP(=O)(OC)OC,inactive,inactive,inactive,inactive,inactive,inactive,inactive,inactive,inactive,inactive
COP(=S)(OC)Oc1ccc([N+](=O)[O-])c(C)c1,inactive,inactive,inactive,inactive,inactive,inactive,inactive,inactive,inactive,inactive
CCCCC/C=C\C/C=C\C/C=C\C/C=C\CCCC(=O)NCC(=O)O,inactive,inactive,inactive,inactive,inactive,inactive,inactive,inactive,inactive,inactive
CCCCn1cc[n+](C)c1.[Cl][Fe-]([Cl])([Cl])[Cl],inactive,inactive,inactive,inactive,inactive,inactive,inactive,inactive,inactive,inactive
CCOP(=O)(Sc1ccccc1)Sc1ccccc1,inactive,inactive,inactive,inactive,inactive,inactive,inactive,inactive,inactive,inactive
CNC(=O)Oc1cc(C)cc(C(C)C)c1,inactive,inactive,inactive,inactive,inactive,inactive,inactive,inactive,inactive,inactive
O=[N+]([O-])c1ccccc1-c1ccccc1,inactive,inactive,inactive,inactive,inactive,inactive,inactive,inactive,inactive,inactive
Clc1ccc(C2(Cn3cncn3)OCCO2)c(Cl)c1,inactive,inactive,inactive,inactive,inactive,inactive,inactive,inactive,inactive,inactive
Oc1ccc(Cl)c(Cl)c1,inactive,inactive,inactive,inactive,inactive,inactive,inactive,inactive,inactive,inactive
CC[C@H](C)[C@H]1O[C@]2(C=C[C@@H]1C)C[C@@H]1C[C@@H](C/C=C(\C)[C@@H](O[C@H]3C[C@H](OC)[C@@H](O[C@H]4C[C@H](OC)[C@@H](NC)[C@H](C)O4)[C@H](C)O3)[C@@H](C)/C=C/C=C3\CO[C@@H]4[C@H](O)C(C)=C[C@@H](C(=O)O1)[C@]34O)O2,12.3 µM (active),inactive,11 µM (active),13.8 µM (active),12.3 µM (active),5.49 µM (active),8.71 µM (active),15.5 µM (active),inactive,17.4 µM (active)
CC(Cc1ccc(O)cc1)NCC(O)c1cc(O)cc(O)c1 (stereo not given),inactive,inactive,inactive,inactive,inactive,inactive,inactive,inactive,inactive,inactive
CNC(=O)CSP(=O)(OC)OC,inactive,inactive,inactive,inactive,inactive,inactive,inactive,inactive,inactive,inactive
O=C(N[C@H]1N=C(c2ccccc2F)c2cccc3c2N(CC3)C1=O)c1cc2ccccc2[nH]1,inactive,inactive,inactive,inactive,inactive,inactive,inactive,inactive,inactive,inactive
O=c1[nH]c2cc(Cl)ccc2n1C1CCNCC1,inactive,inactive,inactive,inactive,inactive,inactive,inactive,inactive,inactive,inactive
O=S(=O)(NS(=O)(=O)C(F)(F)F)C(F)(F)F,inactive,inactive,48.9 µM (active),inactive,inactive,1.23 µM (active),inactive,inactive,inactive,inactive
CCN(CC)Cc1nccn1-c1ccc([N+](=O)[O-])cc1C(=O)c1ccccc1Cl,inactive,inactive,inactive,inactive,inactive,inactive,inactive,inactive,inactive,inactive
C[N+]1(C)[C@@H]2CC[C@H]1CC(OC(=O)C(CO)c1ccccc1)C2 (stereo not given in full),inactive,inactive,inactive,inactive,inactive,inactive,inactive,inactive,inactive,inactive
CC(Cc1ccc(OCC(=O)O)cc1)NCC(O)c1csc(C(F)(F)F)n1 (stereo not given),inactive,inactive,inactive,inactive,inactive,inactive,inactive,inactive,inactive,inactive
